Results on 40 compounds are retold here after PubChem BioAssay (NCI).

The structures appear in SMILES notation. The panel holds about 83,000 compounds, 20% with a hit somewhere; the sample as a whole holds those more often.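 96-well plates, one dose, 48 hours. Percent growth reported; active if below 10.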 Calls of active or inactive are those of the source.

The subject of this assay is COLO 205 colon. Nature of the assay: NCI-60 one-dose screen, 48 h (100 = growth as untreated, 0 = no growth, -100 = all killed). The note with it: 10 µM unless noted. How it is done: Cells are grown in 96 well plates and exposed to the test compound for 48 hours. Compounds are tested at a single concentration, which is 10^-5 M for most compounds. The reported endpoint is percent growth (GI% or GIPRCNT), where numbers from 0 - 100% represent growth inhibition, and numbers from -100% - 0 represent cell death. For example, a value of 40 represents 60% growth inhibition. A value of 0 means no net growth occurred over the course of the experiment. A value of -40 indicates 40% of cells at the beginning of the experiment died by the end of the experiment. A value of -100 means all cells are dead at the end of the experiment.
NCI-60 Human Tumor Cell Lines Screen was performed using the standard one-dose NCI protocol, which is described in more detail at https://dtp.cancer.gov/discovery_development/nci-60/default.htm.
Compounds with GIPRCNT values below 10 were considered active. Activity score was based on GIPRCNT using the following formula: […]
Score is 0 for GIPRCNT values of 100 or above, 50 for GIPRCNT values of 0, and 100 for GIPRCNT values of -100.
For the compound `Clc1ccc(Nc2nnc(CNc3ccccc3)c3ccccc23)cc1`, the growth was 11.9% (inactive). For `O=C(O)c1cn(C2CC2)c2cc(N3CCN(C(=O)N4CCOCC4)CC3)c(F)cc2c1=O` the value was 110% (inactive); for `O=C1/C(=C/c2ccccn2)SC(=S)N1N1CCOCC1`, 103% (inactive). Under `Clc1ccc(Nc2ncc(Cc3cccc(Cl)c3Cl)s2)cc1` stands 104% (inactive). For the compound `COc1cc2ncnc(Nc3ccc(S(=O)(=O)Nc4nccs4)cc3)c2cc1OCCCN1CCCC1`, the growth was 113% (inactive). As to `Cc1nc2sc(C(=O)Nc3cccc(Cl)c3C)c(N)c2cc1C(=O)/C=C/c1ccccc1`, the growth is -5.18% (active). `N#Cc1c(-c2ccccc2)nc2c(c(-c3ccccc3)nn2-c2ccccc2)c1-c1ccc(N2CCCCC2)cc1`: the growth is 104% (inactive). For `COC(=O)c1sccc1-c1cc(O)c(C(=O)Nc2ccccc2)s1` the value was 102% (inactive); for `CS(=O)(=O)c1ccc(-c2nc3ccccc3n2CC(=O)N/N=C/c2ccccc2)cc1`, 104% (inactive); for `CCCCn1c(NC(C)=O)c(S(=O)(=O)c2ccccc2)c2nc3ccccc3nc21`, 127% (inactive). As to `Cc1ccccc1N1CCN(C(=S)c2ccccc2)CC1`, the growth is 106% (inactive).

For the compound `CN(C)c1ccc(CNCCO)cc1`, the growth is 85.7% (inactive).

For `Cc1ccc(S(=O)(=O)c2nc(-c3ccccc3)oc2SCC(N)=O)cc1`, the growth is 111% (inactive). Take `Nc1c(C(=O)Nc2cccc3ncccc23)sc2nc3c(cc12)CN(Cc1ccccc1)CC3`: the growth is 112% (inactive). For `Fc1ccc2[nH]cc(-c3nc(-c4c[nH]c5c(Cl)nccc45)cs3)c2c1` the value was 25.2% (inactive). In the case of `CCOC(=O)CC1CSC(N/N=C/c2ccc(F)c(Br)c2)=N1` (stereo not given), the growth was 110% (inactive). Under `Fc1cccc(-c2nc(-c3c[nH]c4ncccc34)cs2)c1` stands 76.9% [100 µM] (inactive); under `O=c1ccc2ccc(OCCN3CCCCC3)cc2o1`, 98.5% (inactive).

As to `COc1ccc(C(=O)Nc2ncc(Cc3ccc(Cl)cc3)s2)cc1`, the growth is -2.86% (active).

Consider `COc1cc(-c2ccc[nH]2)[nH]c1/C=C1\N=C(C)C(CC(=O)OCC(C)(C)C)=C1C`, for which the growth is -61.9% (active).

Take `CCNC(=O)N1CCc2c(Br)c3c(c(OC)c2C1Cc1ccc(OC)cc1)OCO3` (stereo not given): the growth is 3.06% (active). For the compound `CS(=O)(=O)Nc1cc(-c2ccc3ncnc(Nc4ccc5c(cnn5Cc5ccncc5)c4)c3c2)cnc1Cl`, the growth was 89.2% (inactive). For the compound `O=C(C[C@]1(O)C(=O)Nc2ccc(Br)cc21)c1ccco1`, the growth was 106% (inactive).

For the compound `CCN(CC)CCOc1ccc(Nc2ncc3cc(-c4c(Cl)cccc4Cl)c(=O)n(CCOC)c3n2)cc1`, the growth was -40% (active). For `Oc1c(CN2CCC(N3CCOCC3)CC2)cc(Cc2cc(CN3CCC(N4CCOCC4)CC3)c(O)c3ncccc23)c2cccnc12` the value was 9.1% (active); for `O=S(=O)(Nc1ccc2ccccc2c1)c1ccc(-c2cnc(C3CC3)o2)cc1`, 1.46% (active). In the case of `CN(C)CCC(CCN(C)C)(C(=O)O)c1ccccc1`, the growth was 108% (inactive). `CC(C)CCC[C@@H](C)[C@H]1CC[C@H]2[C@@H]3CC=C4c5sc(Nc6cc(C(F)(F)F)cc(C(F)(F)F)c6)nc5CC[C@]4(C)[C@H]3CC[C@]12C`: the growth is 99.8% (inactive). With `O=[N+]([O-])c1c(O)c(Cl)cc(Cl)c1Cl`, the growth was 116% (inactive). `COc1ccc2c(c1)oc1c(C)c3c(c(C)c12)C(=O)N(CCOS(C)(=O)=O)C3=O`: the growth is 107% (inactive).

On to `Nc1nc(N)c2c(n1)NC(c1cccc(Nc3ccnc4cc(C(F)(F)F)ccc34)c1)CC(c1ccc3c(c1)OCO3)=N2` (stereo not given), for which the growth was 66.2% (inactive). For `CCN1C(=O)N(CC)C2C1NN=c1s/c(=C\c3ccc(OC)cc3)c(=O)n12` (stereo not given) the value was -7.08% (active); for `O=C(Nc1cccnc1Nc1ccccc1)c1cn(Cc2cccc(Oc3ccccc3)c2)nn1`, 107% (inactive).

For `CCN(CC)CCn1c2ccc(OC)cc2c2sc3cc(O)ccc3c(=O)c21`, the growth was 23% (inactive). For `Cc1ccc(O)c(NC(=O)c2cccc(Nc3ccnc(C(F)(F)F)c3)c2)c1` the value was 128% (inactive); for `COc1ccc(-c2nc(SCC(=O)Nc3nc4ccc(C)cc4s3)[nH]c(=O)c2C#N)cc1OC`, 115% (inactive); for `COc1ccc(/C=N/Nc2c3ccccc3nc3ccccc23)cc1`, 103% (inactive). For the compound `Cc1c2cnccc2c(C)c2c1c1cc(CO)ccc1n2C`, the growth is -51.2% (active).

Consider `CN(C)c1ccc([C@@H](C(=O)Nc2cccc([N+](=O)[O-])c2)N(C(=O)c2cc3ccccc3[nH]2)c2cccc([N+](=O)[O-])c2)cc1`, for which the growth is 102% (inactive). `Cc1cccc(NC(=O)Cn2cc(CN3CCN(c4ccnc5cc(Cl)ccc45)CC3)nn2)c1`: the growth was 98.6% (inactive).
